Laboratory results reported in PubChem BioAssay (Tox21).
Results filed as inconclusive are left out. Activity calls are given as the source filed them. The call rests on the fitted dose curve; in most records, active means well fitted activation curve with a large enough effect in the signal ratio in the repeat runs (not every such curve was filed as active); inconclusive means weak or mixed curves; inactive means flat fitted curve, though single readings scatter; the % refers to the signal ratio.

Assay: qHTS assay to identify small molecule agonists of the TGF-beta/Smad signaling pathway (AID 1346859)
Conditions: SBE-bla HEK293T, TGF-beta/Smad beta-lactamase reporter, 5 h; series mostly up to 76.8 µM; activation: at the top concentration
Excerpt: U.S. Tox21 Program National Center for Advancing Translational Sciences [NCATS] NIH Chemical Genomics Center [NCGC] U.S. Environmental Protection Agency [EPA] National Institutes of Environmental Health Sciences [NIEHS] National Toxicology Program [NTP] U.S. Food and Drug Administration [FDA] Tox21 Assay Overview: Transforming growth factor beta (TGF-beta) superfamily consists of a large number of structurally related dimeric proteins that act as hormones or local mediators in regulating a wide range of biological functions. This superfamily includes TGF-betas themselves, the bone morphogenetic proteins (BMPs) and the activins. These ligands induce oligomerization of serine/threonine receptor kinases and phosphorylate the cytoplasmic signaling molecules of Smad protein family. CellSensor SBE-bla HEK 293T cell line (Life Technologies, Carlsbad, CA), responsive to TGF-beta was used to screen Tox21 10K compound library for identification of agonists/antagonists of the Smad signaling pathway. This cell line contains a beta-lactamase reporter gene under control of the Smad binding element (SBE) stably integrated into HEK 293T cells.
Tox21 Assay Protocol Summary: SBE-bla HEK 293T cells were dispensed at 4,000/well in 6 uL of assay medium into black wall/clear-bottom 1536-well plates using a Multidrop Combi (ThermoFisher Scientific, Waltham, MA) dispenser. After the assay plates were incubated at 37 C and 5% CO2 for an overnight, 23 nL of compounds dissolved in DMSO, positive controls or DMSO only was transferred to the assay plate by a Pintool station (Kalypsys, San Diego, CA). The assay plates were incubated at 37 C and 5% CO2 for 5 hr. One uL of LiveBLAzer B/G FRET substrate (Life Technologies) was added using a Flying Reagent Dispenser (Aurora Discovery, San Diego, CA) and the plates were incubated at room temperature for 2 hr. Fluorescence intensity (405 nm excitation, 460 nm and 530 nm emissions) was measured using an Envision plate reader (PerkinElmer, Shelton, CT).
On the % scale 0 is the no-effect control and ±100 the full control effect.

Row | SMILES | activation
1 | CC/C=C\CCCCO | 2.06% (inactive)
2 | CCCCCC[C@@H](CCC)C(=O)O | -0.752% [at 35.3 µM] (inactive)
3 | O=C(O)c1cccc(C(=O)O)n1 | 0.623% (inactive)
4 | CCCCCOC(=O)Nc1nc(=O)n([C@@H]2O[C@H](C)[C@@H](O)[C@H]2O)cc1F | 1.39% [at 35.3 µM] (inactive)
5 | CCC(C(=O)NC(N)=O)c1ccccc1 (stereo not given) | -0.178% (inactive)
6 | CC1=CC(C)C(C=O)C(C)C1 (stereo not given) | 1.74% (inactive)
7 | c1cc(CN2CCCCC2)cc(OCCCNc2nc3ccccc3s2)c1 | -0.763% [at 35.3 µM] (inactive)
8 | O=S(=O)(c1cccc2cnccc12)N1CCCNCC1 | -8.26% [at 35.3 µM] (inactive)
9 | Nc1ccn(C2CO[C@H](CO)O2)c(=O)n1 (stereo not given in full) | 0.0701% [at 35.3 µM] (inactive)
10 | CC(C)CCCC(C)CCCC(C)CCCCC(C)CCCC(C)CCCC(C)C (stereo not given) | 5.09% [at 35.3 µM] (inactive)
11 | COc1cccc(Br)c1 | 1.22% (inactive)
12 | Cc1ccccc1Br | -0.346% (inactive)
13 | FC(F)(F)C(F)(F)C(F)(F)C(F)(F)C(F)(F)C(F)(F)C(F)(F)C(F)(F)C(F)(F)C(F)(F)F | 2.81% [at 6.97 µM] (inactive)
14 | CCc1cc(S(=O)(=O)O)c2cc(C(C)C)cccc1-2 | 0.554% [at 35.3 µM] (inactive)
15 | CCN(CC)C(=O)c1ccc(O)c(OC)c1 | 3.49% [at 35.3 µM] (inactive)
16 | N#CCN(CC#N)CCN(CC#N)CC#N | -0.641% (inactive)
17 | C#CC(O)CCCCC (stereo not given) | 3.24% (inactive)
18 | Cn1ccc2cc3c(cc21)CCN3C(=O)Nc1cccnc1 | 2.76% [at 15.8 µM] (inactive)
19 | O=C1OC(=O)c2cc([N+](=O)[O-])ccc21 | -1.88% (inactive)
20 | CC(C)(C)OC(=O)N1C[C@@H](F)C[C@H]1C(=O)O | -1.45% (inactive)

Row | SMILES | activation
21 | C[C@H](O)C(=O)Nc1c(I)c(C(=O)NC(CO)CO)c(I)c(C(=O)NC(CO)CO)c1I | 4.34% [at 35.3 µM] (inactive)
22 | CC1=CC(=O)CCC1 | 0.514% (inactive)
23 | C(=C(c1ccccc1)c1ccccc1)c1ccccc1 | 4.04% (inactive)
24 | CC(=O)OC(C)(C)C | 1.4% (inactive)
25 | CC/C=C\C#N | -5.98% (inactive)
26 | COc1cccc(OC)c1 | 5.19% (inactive)
27 | CCCCCCCCCCCCI | 0.636% (inactive)
28 | C=CCSCC1Nc2cc(Cl)c(S(N)(=O)=O)cc2S(=O)(=O)N1 (stereo not given) | 0.148% [at 35.3 µM] (inactive)
29 | COc1ccc(NC(C)=O)cc1 | 1.75% (inactive)
30 | Oc1cc(O)c2c(c1)O[C@H](c1ccc(O)c(O)c1)[C@H](O)C2 | -0.0533% [at 35.3 µM] (inactive)
31 | CN(C)N=Nc1ccccc1 | 0.786% (inactive)
32 | C#CC(C)(O)CC(C)C (stereo not given) | -0.289% (inactive)
33 | CC(C)c1cccc(O)c1 | 1.95% (inactive)
34 | C1=C\CC/C=C\CC/C=C\CC/1 | -1.77% (inactive)
35 | [O-][N+](=Nc1ccccc1)c1ccccc1 | 0.0394% (inactive)
36 | O=C(O)/C=C/c1ccc(/C=C/C(=O)O)cc1 | 2.85% [at 35.3 µM] (inactive)
37 | CCCCC=O | 0.49% (inactive)
38 | CCCCCCC(=O)OCC | 0.177% (inactive)
39 | NC(=O)c1ncn([C@@H]2O[C@H](CO)[C@@H](O)[C@H]2O)c1N | 1.45% [at 35.3 µM] (inactive)
40 | COc1ccc2cc(C=O)ccc2c1 | 2.9% [at 35.3 µM] (inactive)
